PubChem BioAssay (Tox21)
Records with an inconclusive call do not appear. Active and inactive are the calls of the source. Unless noted, calls follow the shape of the dose curve; as a rule, active = well fitted curve in the direction sought with a large enough effect in the repeat runs; inconclusive = weak or mixed curves; inactive = no such curve, though single readings can be large; an effect the other way counts as inactive or inconclusive.

Key:
[1] = target: Retinoic acid receptor RXR-alpha (Homo sapiens) (UniProt P19793); assay: qHTS assay to identify small molecule agonists of the RXR signaling pathway (AID 1159527; calls by dose curve; also: nearly all actives have a fitted effect of over 35% in size)
Sequence of Retinoic acid receptor RXR-alpha (Homo sapiens) (P19793 whole entry, looked up): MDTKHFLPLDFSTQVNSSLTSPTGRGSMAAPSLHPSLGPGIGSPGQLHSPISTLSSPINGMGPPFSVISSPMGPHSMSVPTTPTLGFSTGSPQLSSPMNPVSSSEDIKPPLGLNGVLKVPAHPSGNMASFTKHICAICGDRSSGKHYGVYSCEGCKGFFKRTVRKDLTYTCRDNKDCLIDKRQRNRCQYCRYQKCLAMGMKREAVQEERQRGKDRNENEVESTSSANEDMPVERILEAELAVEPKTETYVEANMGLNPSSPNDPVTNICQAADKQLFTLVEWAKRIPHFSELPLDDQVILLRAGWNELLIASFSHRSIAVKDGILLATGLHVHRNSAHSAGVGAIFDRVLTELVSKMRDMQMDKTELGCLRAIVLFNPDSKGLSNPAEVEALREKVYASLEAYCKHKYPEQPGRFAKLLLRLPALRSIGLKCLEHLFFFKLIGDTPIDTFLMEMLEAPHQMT
Method in brief: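 Compounds in DMSO were added to RXR-alpha-UAS-bla HEK 293T cells kept in 2% charcoal-stripped serum, and incubated 16 hr at 37 C with 5% CO2. Reporter signal came from a 2 hr B/G FRET substrate step.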

[2] = qHTS assay to identify small molecule agonists of the RXR signaling pathway - cell viability counter screen (AID 1159529);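 also: HEK 293T cells carrying an RXR-alpha UAS beta-lactamase reporter; series mostly up to about 77 µM; nearly all actives have a fitted effect of over 50% in size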
Method in brief: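 Counter screen: CellTiter-Glo luminescence. Cells: RXR-alpha-UAS-bla HEK 293T. Medium: 2% charcoal-stripped FBS. Treatment: 16 h, 37 C. Reagent incubation: 30 min, RT.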

[3] = qHTS assay to identify small molecule antagonists of the retinoid acid receptor (RAR) signaling pathway - cell viability counter screen (AID 1159551); also: nearly all actives have a fitted effect of over 35% in size
Method in brief: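 Measured by luminescent ATP detection, viability reflects C3RL4 cells treated 6 h at 37 C with test chemicals in the presence of 1 uM (final) retinol.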

[4] = qHTS assay to identify small molecule antagonists of the retinoic acid receptor (RAR) signaling pathway (AID 1159552; also: nearly all actives have a fitted effect of over 50% in size; also: potency is read from the fitted curve at half-maximal effect)
Method in brief: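 Antagonism of retinol-induced RARE reporter activity was measured in C3RL4 cells. Exposure to compounds and 1 uM final retinol lasted 6 hr at 37 C, with luminescence as endpoint.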

[5] = qHTS assay to identify small molecule antagonists of the estrogen related receptor (ERR) signaling pathway - cell viability counter screen (AID 1224818); also: series mostly up to about 46 µM
Method in brief: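 Compounds dissolved in DMSO were applied to ERR cells seeded at 2,000 per well 6 h earlier. Cell viability followed 17.5 h later via 30-min CellTiter-Fluor fluorescence.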

[6] = qHTS assay to identify small molecule antagonists of the estrogen related receptor signaling pathway with the pleiotropic PPARgamma coactivator (PGC) cell viability counter screen (AID 1224822; also: series mostly up to about 46 µM)
Method in brief: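 Counter screen for cell viability: PGC/ERR cells, 6 h pre-incubation after plating, 17.5 h compound exposure at 37 C, fluorescence from CellTiter-Fluor after 30 min.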

[7] = qHTS assay to identify small molecule agonists of the retinoic acid receptor (RAR) signaling pathway (AID 1159553); also: potency is read from the fitted curve at half-maximal effect
Method in brief: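 6 hr compound exposure (DMSO vehicle) of overnight-plated C3RL4 RARE-luc cells at 37 C; luminescence quantified after 30 min RT with luciferase reagent.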
% is scaled to controls: 0 for no effect and ±100 for the full control effect.

CCCCP(CCCC)CCCC
inactive: Potency [1] | Potency [2] | Potency [3]

COP(N)(=S)Oc1ccccc1C(=O)OC(C)C (stereo unspecified)
inactive: Potency [1] | Potency [2] | Potency [3]

COP(=S)(OC)Oc1ccc(S(N)(=O)=O)cc1
inactive: Potency [1] | Potency [2] | Potency [3]

CN(N=O)C(N)=O
inactive: Potency [1] | Potency [2] | Potency [3] | Potency [4]

O=C1OC(CCN2CCCCC2)OC1(c1ccccc1)c1ccccc1 (stereo unspecified)
active: Potency [4] 26.6 µM
inactive: Potency [1] | Potency [2] | Potency [3]

NC(=O)c1cc([N+](=O)[O-])cc([N+](=O)[O-])c1
inactive: Potency [1] | Potency [2] | Potency [3]

O=C1c2ccccc2C(=O)c2ccccc21
inactive: activation [1] 2.89% [at 15.8 µM] | activity change, negative = cytotoxicity [2] 3.01% [at 15.8 µM] | activity change, negative = cytotoxicity [3] 3.84% [at 19 µM]

COc1cc(OC)nc(Oc2cccc(Oc3nc(OC)cc(OC)n3)c2C(=O)O)n1
inactive: Potency [1] | Potency [2] | Potency [3]

Oc1c(Cl)cccc1Cl
inactive: Potency [1] | Potency [2] | Potency [3] | Potency [4]

CCCSC(=O)N(CCC)CCC
inactive: Potency [1] | Potency [2] | Potency [3]

CNCC(=O)c1ccc(O)c(O)c1
inactive: Potency [1] | Potency [2] | Potency [3]

CC(CC(C#N)(c1ccccc1)c1ccccc1)N(C)C (stereo unspecified)
inactive: Potency [1] | Potency [2] | Potency [3]

COCC(=O)N(c1c(C)cccc1C)N1CCOC1=O
inactive: Potency [1] | Potency [2] | Potency [3]

CSc1nc(N=[N+]=[N-])nc(NC(C)C)n1
inactive: Potency [1] | Potency [2] | Potency [3]

COc1cc(OC)nc(Sc2cccc(Cl)c2C(=O)O)n1
inactive: Potency [1] | Potency [2] | Potency [3]

CC1CCC(=O)O1 (stereo unspecified)
inactive: Potency [1] | Potency [2] | Potency [3]

CC(=O)C(Cl)Cl
inactive: Potency [1] | Potency [2] | Potency [3]

Cc1coc2c1CCC(C)C2 (stereo unspecified)
inactive: Potency [1] | Potency [2] | Potency [3]

C[N+](=O)[O-]
inactive: Potency [1] | Potency [2] | Potency [3]

COC(=O)C(c1ccccc1)C1CCCCN1 (stereo unspecified)
inactive: Potency [1] | Potency [2] | Potency [3]

CN1CCC(N(Cc2ccccc2)c2ccccc2)CC1
inactive: Potency [1] | Potency [3]

COc1ccc(C(=O)N2CCCC2=O)cc1
inactive: Potency [1] | Potency [2] | Potency [3] | outcome [5] | outcome [6]

OC(c1ccccc1)(c1ccccc1)C1CCNCC1
inactive: Potency [1] | Potency [2] | Potency [3] | Potency [7]

C[N+](C)=CCl
inactive: Potency [1] | Potency [2] | Potency [3] | Potency [4] | Potency [7]

COc1ncc(F)c2nc(S(=O)(=O)Nc3c(F)cccc3F)nn12
inactive: Potency [1] | Potency [3]

CCN(CC)CCOC(=O)C(C)(c1ccccc1)c1ccccc1
inactive: Potency [1] | Potency [2] | Potency [3] | Potency [4] | Potency [7]

ClC(Cl)C(Cl)Cl
inactive: Potency [1] | Potency [2] | Potency [3] | Potency [4] | Potency [7]

CCCCc1ccc(O)cc1
inactive: Potency [1] | Potency [2] | Potency [3] | Potency [4] | Potency [7]

c1coc(-c2nc3ccccc3[nH]2)c1
active: Potency [7] 3.86 µM
inactive: Potency [1] | Potency [2] | Potency [3] | Potency [4]

COC(=O)C1=CCCN(C)C1
inactive: Potency [1] | Potency [2] | Potency [3] | outcome [5] | outcome [6]

c1cc2c(c(N3CCNCC3)c1)OCCO2
inactive: Potency [1] | Potency [2] | Potency [3] | Potency [7]

C=CC1CC=CCC1 (stereo unspecified)
inactive: Potency [1] | Potency [2] | Potency [3] | Potency [7]

CSc1ccc(C(=O)C(C)(C)N2CCOCC2)cc1
inactive: Potency [1] | Potency [2] | Potency [3] | Potency [7]

N#CC(Cl)(Cl)Cl
inactive: Potency [1] | Potency [2] | Potency [3] | Potency [7]

CC(C=O)Cc1ccc2c(c1)OCO2 (stereo unspecified)
inactive: Potency [1] | Potency [2] | Potency [3] | Potency [4] | Potency [7]

CCCCCCBr
inactive: Potency [1] | Potency [2] | Potency [3] | Potency [7]

O=C(O)c1cccc(Cl)c1
inactive: Potency [1] | Potency [2] | Potency [3] | Potency [4] | Potency [7]

CC(C)[N+](=O)[O-]
inactive: Potency [1] | Potency [2] | Potency [3] | Potency [4] | Potency [7]

O=C1CN2CCOC2(c2ccccc2Cl)c2cc(Cl)ccc2N1 (stereo unspecified)
inactive: Potency [1] | Potency [2] | Potency [3] | Potency [4] | Potency [7]

Clc1cccc(N2CCNCC2)c1
inactive: Potency [1] | Potency [2] | Potency [3] | Potency [4] | Potency [7]

CCSC(=O)N(CC)C1CCCCC1
inactive: Potency [1] | Potency [3]

ClC(Cl)Br
inactive: Potency [1] | Potency [2] | Potency [3] | Potency [4] | Potency [7]

COC(=O)c1c(C(F)F)nc(C(F)(F)F)c(C2=NCCS2)c1CC(C)C
inactive: Potency [1] | Potency [2] | Potency [3] | Potency [7]

CC1COC2(c3ccccc3Cl)c3cc(Cl)ccc3NC(=O)CN12 (stereo unspecified)
inactive: Potency [1] | Potency [2] | Potency [3] | Potency [7]
